Compound activity from PubChem BioAssay.
Vc quorum ag: inducers of Vibrio cholerae quorum light production without autoinducers; V. cholerae BH1578 lux reporter, luminescence, 6 h; activation, % at 18.7 µM; 350,000 compounds, 0.16% hits; AID 588436; in the data active = activation mostly above about 9.7%, no sharp cut-off; inconclusive = no clear call, values can overlap the other calls; inactive = mostly below about 3.7%
Anthrax LF inh2: blocks Bacillus anthracis lethal factor protease; P15917; multiplex microsphere protease cleavage assay, LF; inhibition, % at 10 µM; 360,000 compounds, 0.12% hits; AID 588501; also: plate controls were buffer without enzyme for full effect and enzyme alone for no effect
Target sequence (P15917 whole entry, looked up): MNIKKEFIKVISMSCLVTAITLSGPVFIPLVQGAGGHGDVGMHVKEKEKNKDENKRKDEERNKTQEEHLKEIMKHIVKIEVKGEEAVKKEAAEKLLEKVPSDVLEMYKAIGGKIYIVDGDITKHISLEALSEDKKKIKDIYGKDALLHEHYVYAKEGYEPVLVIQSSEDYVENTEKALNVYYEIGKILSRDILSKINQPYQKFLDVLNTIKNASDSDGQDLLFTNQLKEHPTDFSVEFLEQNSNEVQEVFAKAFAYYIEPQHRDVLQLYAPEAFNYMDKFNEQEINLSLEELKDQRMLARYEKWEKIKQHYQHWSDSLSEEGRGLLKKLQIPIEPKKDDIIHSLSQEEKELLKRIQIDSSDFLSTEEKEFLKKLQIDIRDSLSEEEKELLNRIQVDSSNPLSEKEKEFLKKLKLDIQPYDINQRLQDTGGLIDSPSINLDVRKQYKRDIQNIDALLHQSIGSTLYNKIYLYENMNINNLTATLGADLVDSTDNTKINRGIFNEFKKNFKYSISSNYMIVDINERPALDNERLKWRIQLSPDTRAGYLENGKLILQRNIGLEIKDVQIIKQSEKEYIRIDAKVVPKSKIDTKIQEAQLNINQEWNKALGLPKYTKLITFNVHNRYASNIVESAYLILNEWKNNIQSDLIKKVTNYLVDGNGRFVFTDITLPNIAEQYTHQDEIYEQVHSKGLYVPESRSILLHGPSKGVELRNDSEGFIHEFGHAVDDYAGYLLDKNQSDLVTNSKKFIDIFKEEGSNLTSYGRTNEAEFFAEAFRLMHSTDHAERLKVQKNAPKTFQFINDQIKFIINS
BoNT-A LC inh2: blocks Botulinum neurotoxin A light chain protease; multiplex microsphere protease substrate cleavage, flow cytometry; inhibition, % at 10 µM; 360,000 compounds, 0.17% hits; AID 588499; also: plate controls were buffer without enzyme for full effect and enzyme alone for no effect
Autofluor counter: counter-screen for toxin protease inhibitors: compound fluorescence; AID 624483; fluorescence intensity (test concentration not listed); compound autofluorescence counterscreen, microsphere flow cytometry; stronger effect = higher value; 360,000 compounds, 3.1% hits; in the data active = fluorescence intensity above about 16000; inconclusive = no clear call, values can overlap the other calls
BoNT F protease: inhibitors of Botulinum neurotoxin F light chain protease; Multiplex microsphere protease cleavage assay, flow cytometry; 360,000 compounds, 0.22% hits; AID 588497; inhibition, % at 10 µM; in the data active = inhibition above about 35%, passing the limit was not always enough; inconclusive = no clear call, values can overlap the other calls; also: plate controls were buffer without enzyme for full effect and enzyme alone for no effect
An asterisk follows results filed as active; i = inactive; ? = inconclusive; . = not tested or not shown. Most compounds without a hit are left out; they make up all but 3.5% or so of the library. Rule as the data show it, unless noted: active = inhibition above about 30%; inconclusive = no clear call, values can overlap the other calls; inactive = below that.

SMILES | Vc quorum ag | Anthrax LF inh2 | BoNT-A LC inh2 | Autofluor counter | BoNT F protease
N#C/C(=C\c1ccco1)Sc1nc2ccccc2s1 | i | -1.5 | 0.0 | 23761* | -0.7
O=C1N/C(=C\c2ccsc2)C(=O)N1Cc1ccc(F)cc1 | -0.3 | -0.1 | 0.7 | 7360 | 0.7
CC(C)n1c(N2CCCC2)nc2c1c(=O)[nH]c(=O)n2C | -0.3 | 0.1 | 0.7 | 3676 | -11.6
O=C(Cn1cc([N+](=O)[O-])cn1)Nc1ccn(Cc2c(F)c(F)cc(F)c2F)n1 | i | -1.6 | ? | 23297* | 2.7
CCCC(=O)Nc1cc(-c2nn(C)c(=O)c3ccccc23)ccc1N1CCCCC1 | i | -2.8 | -2.1 | 16901* | -1.3
Cc1ccc(C2CC(=O)c3cnc(N4CCN(c5ccccc5)CC4)nc3C2)cc1 (configuration not stated) | -0.3 | -8.3 | -1.1 | 9394 | -6.5
C=Cn1cc[n+](CC(=O)c2ccc(Cl)c(Cl)c2)c1 | -0.1 | -5.3 | 3.6 | 3290 | 24.8
O=C(CCCn1cncn1)N1CCCC(N2CCN(c3ccc(F)cc3)CC2)C1 (configuration not stated) | i | -2.1 | -0.3 | 6151 | 0.9
CCCC1=C(C(=O)OCC)C2(C(=O)Nc3ccccc32)C(C#N)=C(N)O1 (configuration not stated) | i | -0.3 | -0.6 | 22790* | -1.0
COc1ccccc1CNC(=O)c1c(N)n(CCCN2CCOCC2)c2nc3ccccc3nc12 | i | 0.9 | 13.1 | 18665* | 2.0
Oc1oc(-c2ccccc2)nc1C=Nc1ccccc1 | i | -0.8 | 0.4 | 13340 | -1.8
CCCC(=O)Nc1c(-c2cccs2)c(=O)c2ccccc2n1C | -0.2 | -0.1 | 2.0 | 21477* | -1.4
CCn1c(SCC(=O)Nc2cccc(OC)c2)nnc1-c1ccc(Cl)cc1 | i | 3.3 | ? | 21821* | 3.1
COC(=O)CNC(=O)CNC(=O)c1nn(-c2ccc(OC)c(Cl)c2)c(=O)c2ccccc12 | i | -1.1 | -0.6 | 3532 | -23.7
COC(=O)c1ccc(NC(=O)COc2ccc(S(=O)(=O)N3CCCCC3)cc2)cc1 | -0.2 | 2.5 | 2.1 | 23051* | 1.9
CCOc1ccc(-c2cccc(NC(=O)c3ccco3)c2)nn1 | -0.7 | -4.2 | -0.9 | 5580 | -11.1
Cc1cccc(C(=O)NNC(=O)c2ccccc2Br)c1 | 3.5 | 5.9 | 1.0 | 3428 | 44.8*
CC1([N+](=O)[O-])COP(=O)(Nc2cccc(Br)c2)OC1 (configuration not stated) | . | 1.2 | 1.8 | 16672* | 24.7
Cc1ccc(N/C(N)=N/c2nc(CSc3ccc(C)cc3)cc(=O)[nH]2)cc1 | 0.3 | 0.4 | -1.6 | 23020* | -1.7
Nn1c(SCc2ccc(F)cc2)nnc1-c1ccncc1 | -0.1 | ? | 7.7 | 3272 | 54.6*
CCOc1ccccc1NC(=O)CCc1nnc2ccc(N3CCC4(CC3)OCCO4)nn12 | -2.7 | -0.8 | -0.2 | 5975 | -1.7
CCCCCCOc1ccc(C(=O)n2cnc(N)n2)cc1 | i | 0.8 | 1.8 | 21741* | -2.0
COc1ccccc1NC(=O)c1cc(Cl)ccc1NC(=O)c1ccco1 | -11.1 | -6.4 | -0.1 | 2849 | -15.8
COc1ccccc1C1C=C(c2ccccc2)Nc2nnnn21 (configuration not stated) | 0.3 | 1.9 | ? | 20241* | 0.1
O=Cc1cc2ccccc2nc1SCCCF | -0.3 | -1.4 | -0.4 | 2673 | -2.5
SMILES | Vc quorum ag | Anthrax LF inh2 | BoNT-A LC inh2 | Autofluor counter | BoNT F protease
CCOc1ccccc1Nc1nc(-c2sc(NC(=O)c3ccco3)nc2C)cs1 | -0.4 | -8.2 | 0.9 | 3122 | -8.7
c1ccc2c(CSc3nnc(-c4ccncc4)o3)cccc2c1 | -1.8 | 1.9 | -1.0 | 23894* | -0.9
CCOC(=O)c1ccc(-c2ccc(/C=N/NC(=O)c3cncc(Br)c3)o2)cc1 | -0.6 | 16.9 | 0.7 | 3685 | ?
CC(C)C(=O)Nc1ccc2c(c1)nc(CCN1CCN(C)CC1)n2C | -0.2 | -1.6 | -2.5 | 24142* | -4.7
O=C(Cn1cc([N+](=O)[O-])cn1)Nc1ccn(Cc2c(F)c(F)c(F)c(F)c2F)n1 | -2.7 | -1.1 | 0.5 | 22598* | -1.2
CCOC(=O)c1cnc(-n2nc(C)cc2C)nc1N1CCOCC1 | i | -2.7 | 0.0 | 23062* | 0.4
CCc1cccc(OCCCN2C(=O)NC(C)(C)C2=O)c1 | i | -2.3 | 0.0 | 22570* | 2.6
COc1ccc(NC(=O)CCC(=O)Nc2nnc(C(F)(F)F)s2)c(OC)c1 | i | -10.2 | 1.4 | 18599* | -2.0
CC(C)c1ccc(NC(=O)c2ccc(NC3=NC4CS(=O)(=O)CC4S3)cc2)cc1 (configuration not stated) | -1.3 | -8.8 | 0.4 | 5716 | -7.3
COc1ccc(CNCc2ccc(C(F)(F)F)cc2)cc1OC | i | -3.4 | -0.8 | 3368 | -7.3
CC(C)N(Cc1ccccc1)C(=S)NC(=O)C1(C)CC1(Cl)Cl (configuration not stated) | -1.6 | -1.4 | -1.6 | 4295 | -8.0
Cc1ccccc1C(NC(N)=O)c1ccccc1 (configuration not stated) | i | -2.6 | -1.9 | 16482* | -3.7
CCOC(=O)C1CCN(c2c(NCc3ccc(C(=O)NCCOC)cc3)c(=O)c2=O)CC1 | -0.5 | 2.8 | -0.3 | 4278 | 15.3
CC(C)CNC(=O)COC(=O)c1c2c(nc3ccccc13)/C(=C/c1cccs1)CC2 | -0.2 | 23.9 | 31.1* | 8338 | 17.6
Cc1ccc(C)c(S(=O)(=O)NCc2ccncc2)c1 | i | -1.4 | -0.1 | 3790 | 2.8
Cc1nn(Cc2ccc(C(=O)Nc3ccccc3C(F)(F)F)o2)c(C)c1Br | -5.9 | -2.5 | -0.4 | 23948* | -1.4
CC(C)CNC(=O)CSc1nc2nn(-c3ccccc3)c(=O)c-2c2n1CCCCC2 | i | -2.5 | -0.9 | 4942 | -0.8
CC(C)CCNC(=O)CN(CCCN1CCOCC1)C(=O)Cn1nnc(-c2ccc(F)cc2)n1 | -0.2 | 1.0 | 4.4 | 22173* | 4.6
COc1ccc(-c2nnc(N)s2)cc1 | -5.6 | -5.6 | -0.9 | 23923* | -4.9
CN(C)c1ccc(CN(C(=O)COc2ccccc2)C2CCS(=O)(=O)C2)cc1 (configuration not stated) | i | -1.7 | -2.0 | 16811* | -6.0
CC(=O)c1cccc(OCCN2C(=O)NC(C)(C)C2=O)c1 | -3.7 | -0.8 | -0.4 | 9543 | -4.7
Cn1c(=O)cc(SCC(=O)NCCN2CCN(c3ccccc3F)CC2)c2cc(Cl)ccc21 | i | 1.8 | ? | 22129* | 2.4
COc1ccccc1CNC(=O)COC(=O)c1cnccn1 | . | -4.7 | -0.5 | 3196 | 4.0
CCOC(=O)C1CCN(Cc2cnc(Oc3ccc(OC)cc3)s2)CC1 | 3.6 | -2.3 | -3.5 | 24024* | -5.0
O=[N+]([O-])c1cc(/C=N/O)ccc1SCc1ccccc1 | -2.1 | -5.8 | ? | 22700* | -4.8
O=C(CN1C(=O)NC2(CCCCCC2)C1=O)Nc1ccc2c(c1)CCC2 | i | -5.1 | -0.3 | 4075 | 2.1
CC1Oc2ccccc2N(CC(=O)NC2CC2)C1=O (configuration not stated) | i | -3.8 | 0.8 | 3023 | -1.5
COc1ccccc1CNC(=O)CCNS(=O)(=O)c1cccc2nonc12 | -0.4 | -0.2 | -0.8 | 5560 | -1.5
